The values that follow come from the supplement of paper PMC12340641.

Over roughly 1,000 compounds, “relative growth recovery (pomalidomide 10 uM = 100%, DMSO = 0%)” has its median near -1.6; the highest 2% begin near 21. The sample as a whole holds a higher share of the highest values than the screen did.

The test concerns HEK293FT dCK*-IKZF1. Description: relative growth recovery (pomalidomide 10 uM = 100%, DMSO = 0%); higher = more growth rescue (IKZF1 fusion degradation). The note with it: compound concentration: 5 uM; AraC concentration: 0.3 uM; overnight pretreatment + 4 days AraC. On the procedure: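 Growth recovery screen of the molecular-glue-like (Specs) library. HEK293FT cells expressing a dCK*-IKZF1 fusion (primary) or dCK* alone (counter) were pretreated overnight with compound at 5 uM, then given 0.3 uM AraC for 4 days. Hoechst nuclei were counted by imaging. Primary: normalised to pomalidomide (100%) and DMSO (0%), mean of 2 replicates. Counter: normalised to no-AraC (100%) and AraC+DMSO (0%), single replicate.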
Take `COCCC(=O)N1CCC(c2cccc(Nc3ncc(C)s3)n2)CC1`: the relative growth recovery was -3.65%.
The value for `O=C(c1cccc2ncccc12)N1CCOC(c2cccc(Nc3nccs3)n2)C1` (stereo not given) was -7.12%; that for `Cc1ccc(S(=O)(=O)Nc2ccc(S(=O)(=O)Nc3ncccn3)cc2)cc1` was -3.26%; that for `Cc1cc(C)nc(NS(=O)(=O)c2ccc(NC(=O)c3ccccc3I)cc2)n1` was -0.26%.
As to `Cc1cnc(Nc2cccc(C3CN(C(=O)CCC4CCCCC4)CCO3)n2)s1` (stereo not given), the relative growth recovery is 7.2%.
Under `Cc1cnc(Nc2cccc(C3CN(C(=O)CN(C(=O)CC(C)C)c4ccccc4)CCO3)n2)s1` (stereo not given) stands 1.34%; under `Cc1csc(Nc2cccc(C3CCN(C(=O)c4cccnc4)CC3)n2)n1`, 8.94%; under `COC(C)(C)C(=O)N1CCCC(c2csc(Nc3ccc(C)cn3)n2)C1` (stereo not given), 15.9%.
Consider `Cc1cnc(Nc2cccc(C3CCN(C(=O)c4cccc5cccnc45)CC3)n2)s1`, for which the relative growth recovery is -2%.
Regarding `Cc1cnc(Nc2cccc(C3CCN(C(=O)C4(N)CCCCC4)CC3)n2)s1`, the relative growth recovery is -17.6%.
The value for `O=C(O)CN1CCN(c2cccc3c2C(=O)N(C2CCC(=O)NC2=O)C3=O)CC1` (stereo not given) was 0.995%.
`Cc1cnc(Nc2cccc(C3(C(=O)NCCO)CCN(C(=O)C4CCCCC4)CC3)n2)s1`: the relative growth recovery is -5.96%.
In the case of `COc1ccc(CCC(=O)N2CCOC(c3cccc(Nc4nc(C)cs4)n3)C2)cc1` (stereo not given), the relative growth recovery worked out at 32.4%.
Under `Cc1cc(NS(=O)(=O)c2ccc(NC(=O)c3ccccc3C)cc2)nc(C)n1` stands -1.93%.
Take `CC(Oc1ccccc1)C(=O)Nc1ccc(S(=O)(=O)Nc2ncccn2)cc1` (stereo not given): the relative growth recovery was -0.515%.
The value for `Cc1ccnc(NS(=O)(=O)c2ccc(NC(=O)c3ccccc3C)cc2)n1` was -1.84%; that for `Cc1ccc(Nc2nc(C3CCCN3C(=O)/C=C/c3csc(C)n3)cs2)nc1` (stereo not given) was 0.31%; that for `CCc1ccccc1OCC(=O)Nc1ccc(S(=O)(=O)Nc2nc(C)cc(C)n2)cc1` was -4.88%.
The value for `Cc1cccc(C(=O)Nc2ccc(S(=O)(=O)Nc3nc(C)cc(C)n3)cc2)c1` was 4.85%; that for `COc1cc(NS(=O)(=O)c2ccc(NC(=O)c3ccccc3C(=O)O)cc2)nc(OC)n1` was -4.23%; that for `COc1cc(NS(=O)(=O)c2ccc(NC(=O)CCl)cc2)nc(OC)n1` was -5.68%.
In the case of `Cc1cnc(NC(=O)CN2CCC(c3cccc(Nc4ncc(C)s4)n3)CC2)s1`, the relative growth recovery is -13.8%.
Under `Cc1ccc(N2C(=O)c3ccc(Oc4ccc(N)cc4)cc3C2=O)cc1` stands -1.57%; under `CC(=O)N1CCC(Cc2cccc(Nc3nc(C)cs3)n2)CC1`, 10.6%.
`COc1ccc(Cl)cc1C(=O)Nc1ccc(S(=O)(=O)Nc2nccc(C)n2)cc1`: the relative growth recovery was -1.7%.
The value for `Cc1csc(Nc2cccc(C3CCCN3C(=O)CO)n2)n1` (stereo not given) was 1.4%.
Under `CCCc1cnc(Nc2cccc(C3CCN(C(=O)Cn4c(CC(C)C)nc5ccccc54)CC3)n2)s1` stands -2.13%; under `COc1cc(NS(=O)(=O)c2ccc(NC(=O)c3ccc(Br)o3)cc2)nc(OC)n1`, 2.29%.
The value for `Cc1cc(Cl)ccc1OC(C)C(=O)Nc1ccc(S(=O)(=O)Nc2ccccn2)cc1` (stereo not given) was 0.47%; that for `Cc1ccnc(NS(=O)(=O)c2ccc(NC(=O)c3cccs3)cc2)n1` was 3.83%; that for `CCC(Oc1ccccc1)C(=O)Nc1ccc(S(=O)(=O)Nc2nc(C)cc(C)n2)cc1` (stereo not given) was -3.29%.
In the case of `COc1cc(NS(=O)(=O)c2ccc(NC(=O)COc3cccc(C)c3)cc2)nc(OC)n1`, the relative growth recovery is -18.6%.
The value for `Cc1ccc2[nH]c3nc(SCC(=O)Nc4ccc(C)c(Cl)c4)nnc3c2c1` was -24.6%; that for `NCC(=O)N1CCC(c2cccc(Nc3ncc(Br)s3)n2)CC1` was -17.1%; that for `CS(=O)(=O)NCC(=O)N1CCC(c2cccc(Nc3ncc(-c4ccccc4)s3)n2)CC1` was -20.5%.
For the molecule `O=C(/C=C/c1ccco1)N1CCCC(c2csc(Nc3ccccn3)n2)C1` (stereo not given), the relative growth recovery is 18.9%.
Under `Cc1nc2ccccn2c1CC(=O)N1CCOC(c2cccc(Nc3nccs3)n2)C1` (stereo not given) stands 10.9%; under `COCC(=O)N1CCOC(c2cccc(Nc3nc(C)cs3)n2)C1` (stereo not given), 2.9%; under `Cc1cnc(Nc2cccc(C3CCCN3C(=O)Cn3cnc4ccccc43)n2)s1` (stereo not given), -19.5%.
Turning to `CC(C)(N)C(=O)N1CCC(CO)(c2cccc(Nc3ncc(-c4ccccc4)s3)n2)CC1`, the relative growth recovery was -19.1%.
Turning to `O=C(Nc1ccc(S(=O)(=O)Nc2ncccn2)cc1)c1ccc2c(c1)OCO2`, the relative growth recovery was -3.11%.
As for `CC(=O)Nc1ccc(-c2csc(Nc3ccc(Cl)cn3)n2)cc1`, the relative growth recovery was found to be -2.84%.
The value for `Cc1csc(Nc2cccc(C3CCCN3C(=O)Cc3ccc(F)cc3)n2)n1` (stereo not given) was 3.22%; that for `Cc1ccnc(Nc2nc(-c3sc(NC(=O)c4ccccc4)nc3C)cs2)c1` was 111%; that for `COc1cc(NS(=O)(=O)c2ccc(NC(=O)c3ccccc3C)cc2)nc(OC)n1` was -0.335%.
Under `Cc1cccc(C)c1OCC(=O)Nc1ccc(S(=O)(=O)Nc2ncccn2)cc1` stands 1.77%; under `COc1cc(NS(=O)(=O)c2ccc(NC(=O)/C=C/c3ccco3)cc2)nc(OC)n1`, 1.19%; under `O=C(CCn1ncc2c1CCCC2)N1CCOC(c2cccc(Nc3nccs3)n2)C1` (stereo not given), 14.7%.
The value for `COc1ccc(C(=O)Nc2ccc(S(=O)(=O)Nc3ncccn3)cc2)c(OC)c1` was -1.31%; that for `COc1ccc(OCCCC(=O)Nc2ccc(S(=O)(=O)Nc3ncccn3)cc2)cc1` was -3.56%; that for `COc1cccc(OC)c1C(=O)N1CCOC(c2cccc(Nc3nc(C)cs3)n2)C1` (stereo not given) was 7.41%.
With `Cc1cc(C)nc(NS(=O)(=O)c2ccc(Nc3nc(-c4cccnc4)cs3)cc2)n1`, the relative growth recovery amounted to -1.15%.
Under `CC(=O)Nc1ccc(S(=O)(=O)Nc2cc(C)nc(C)n2)cc1` stands -1.14%.
Take `Cc1cccc(Nc2nc(-c3sc(NC(=O)c4ccccc4)nc3C)cs2)n1`: the relative growth recovery is 121%.
Under `Cc1cnc(Nc2cccc(C3CN(C(=O)C45CC6CC(CC(C6)C4)C5)CCO3)n2)s1` (stereo not given) stands -2.75%.
For `CCc1nccn1CC(=O)N1CCOC(c2cccc(Nc3ncc(C)s3)n2)C1` (stereo not given), the relative growth recovery came to 0.35%.
Under `Cc1cc(C)nc(NS(=O)(=O)c2ccc(/N=C3/NC(=O)CS3)cc2)n1` stands -0.9%; under `CC(=O)N1CCCC(c2csc(Nc3ccc(C)cn3)n2)C1` (stereo not given), -5.95%.
The value for `Cc1cnc(Nc2cccc(C3CCN(C(=O)c4cccnc4)CC3)n2)s1` was -18.6%.
On to `Cc1cnc(Nc2cccc(C3CN(C(=O)C4CCCCC4)CCO3)n2)s1` (stereo not given), for which the relative growth recovery was determined as -11.7%.
